In PubChem BioAssay (EPA / NIEHS):
Calls of active or inactive are those of the source. Rule for the calls: active = hit-call score of the fitted dose curve at least 0.9, where 1 is the maximum; inactive = score below 0.9.

Columns and labels:
Details in all cases: mRNA level, 48 h; actives raise or lower the signal
[1] = read-out: Forkhead box O3 (FOXO3), FOXO3 (gene 2309); assay: LTEA_HepaRG_FOXO3: Life Technologies and Expression Analysis (LTEA) Assay for Forkhead box O3 (FOXO3) using HepaRG (AID 2283459)
How it was run: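 Differentiated human HepaRG cells, 48 h post-plating, exposed in duplicate for 48 h in serum-free induction medium; 8-point half-log series from 100 uM in 0.5% DMSO. FOXO3 mRNA by TaqMan qRT-PCR, normalized to ACTB/GAPDH/POLR2A; bidirectional fit versus DMSO.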

[2] = read-out: ABC Transporter (ABCB1), ABCB1 (gene 5243); assay: LTEA_HepaRG_ABCB1: Life Technologies and Expression Analysis (LTEA) Assay for ABC Transporter (ABCB1) using HepaRG (AID 2283460)
How it was run: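 HepaRG cells exposed in duplicate for 48 h in serum-free induction medium to eight half-log concentrations up to 100 uM in 0.5% DMSO. ABCB1 mRNA quantified by qRT-PCR, normalised to ACTB, GAPDH and POLR2A; fitted bidirectionally versus DMSO.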

[3] = read-out: growth arrest and DNA damage 45 (GADD45B), GADD45B (gene 4616); assay: LTEA_HepaRG_GADD45B: Life Technologies and Expression Analysis (LTEA) Assay for growth arrest and DNA damage 45 (GADD45B) using HepaRG (AID 2283461)
How it was run: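 Differentiated HepaRG cells, plated 48 h then switched to serum-free induction medium, were exposed 48 h in duplicate to eight half-log concentrations from 100 uM in 0.5% DMSO; mRNA quantified by qRT-PCR, normalized to ACTB/GAPDH/POLR2A, bidirectional fit versus DMSO.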

[4] = read-out: ABC Transporter (ABCC3), ABCC3 (gene 8714); assay: LTEA_HepaRG_ABCC3: Life Technologies and Expression Analysis (LTEA) Assay for ABC Transporter (ABCC3) using HepaRG (AID 2283462)
How it was run: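 HepaRG cells in serum-free induction medium were exposed for 48 h in duplicate to 8-point half-log concentrations topping at 100 uM in 0.5% DMSO. ABCC3 mRNA was measured by qRT-PCR normalized to ACTB, GAPDH and POLR2A, with bidirectional fitting versus DMSO.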

[5] = read-out: ABC Transporter (ABCB11), ABCB11 (gene 8647); assay: LTEA_HepaRG_ABCB11: Life Technologies and Expression Analysis (LTEA) Assay for ABC Transporter (ABCB11) using HepaRG (AID 2283463)
How it was run: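 Differentiated human HepaRG cells in serum-free induction medium, dosed in duplicate for 48 h. Eight-point half-log series from 100 uM in 0.5% DMSO; ABCB11 mRNA by qRT-PCR, normalized to ACTB, GAPDH, POLR2A, fitted bidirectionally versus DMSO.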

[6] = read-out: ABC Transporter (ABCC2), ABCC2 (gene 1244); assay: LTEA_HepaRG_ABCC2: Life Technologies and Expression Analysis (LTEA) Assay for ABC Transporter (ABCC2) using HepaRG (AID 2283464)
How it was run: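 HepaRG cells were plated 48 h, switched to serum-free induction medium, then exposed in duplicate for 48 h to 8 concentrations (top 100 uM, half-log steps, 0.5% DMSO). ABCC2 mRNA was measured by qRT-PCR normalized to ACTB/GAPDH/POLR2A; bidirectional fitting versus DMSO.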

[7] = read-out: Broad substrate specificity ATP-binding cassette transporter ABCG2 (Homo sapiens) (UniProt Q9UNQ0); assay: LTEA_HepaRG_ABCG2: Life Technologies and Expression Analysis (LTEA) Assay for ABC Transporter (ABCG2) using HepaRG (AID 2283465)
How it was run: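 Differentiated HepaRG cells were exposed for 48 h in serum-free induction medium to 8 half-log concentrations, top 100 uM, in 0.5% DMSO. ABCG2 mRNA was measured by qRT-PCR, normalized to ACTB, GAPDH and POLR2A, with bidirectional fitting versus DMSO.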

[8] = read-out: ATP-citrate lyase (ACLY), ACLY (gene 47); assay: LTEA_HepaRG_ACLY: Life Technologies and Expression Analysis (LTEA) Assay for ATP-citrate lyase (ACLY) using HepaRG (AID 2283466)
How it was run: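 Differentiated HepaRG cells exposed 48 h in serum-free induction medium to eight half-log concentrations up to 100 uM in 0.5% DMSO, duplicates. Transcript measured by Fluidigm TaqMan qRT-PCR, normalized to ACTB, GAPDH, POLR2A; bidirectional fit versus DMSO.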

[9] = read-out: Peroxisomal acyl-coenzyme A oxidase 1 (ACOX1) gene, ACOX1 (gene 51); assay: LTEA_HepaRG_ACOX1: Life Technologies and Expression Analysis (LTEA) Assay for Peroxisomal acyl-coenzyme A oxidase 1 (ACOX1) gene using HepaRG (AID 2283467)
How it was run: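 HepaRG cells, plated 48 h then switched to serum-free induction medium, were exposed in duplicate for 48 h to 8-point half-log concentrations up to 100 uM in 0.5% DMSO. ACOX1 mRNA was measured by qRT-PCR, normalized to ACTB/GAPDH/POLR2A, and fitted bidirectionally versus DMSO.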

[10] = read-out: Bcl-2 (BAD) gene, BAD (gene 572); assay: LTEA_HepaRG_BAD: Life Technologies and Expression Analysis (LTEA) Assay for Bcl-2 (BAD) gene using HepaRG (AID 2283469)
How it was run: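 Differentiated HepaRG cells were exposed in duplicate in 0.5% DMSO for 48 h to eight-point half-log concentrations up to 100 uM. BAD mRNA was measured by Fluidigm TaqMan qRT-PCR, normalized to ACTB, GAPDH and POLR2A, and fitted bidirectionally against DMSO.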

Measured: AC50

Broad substrate specificity ATP-binding cassette transporter ABCG2 (Homo sapiens), sequence (Q9UNQ0 whole entry, looked up): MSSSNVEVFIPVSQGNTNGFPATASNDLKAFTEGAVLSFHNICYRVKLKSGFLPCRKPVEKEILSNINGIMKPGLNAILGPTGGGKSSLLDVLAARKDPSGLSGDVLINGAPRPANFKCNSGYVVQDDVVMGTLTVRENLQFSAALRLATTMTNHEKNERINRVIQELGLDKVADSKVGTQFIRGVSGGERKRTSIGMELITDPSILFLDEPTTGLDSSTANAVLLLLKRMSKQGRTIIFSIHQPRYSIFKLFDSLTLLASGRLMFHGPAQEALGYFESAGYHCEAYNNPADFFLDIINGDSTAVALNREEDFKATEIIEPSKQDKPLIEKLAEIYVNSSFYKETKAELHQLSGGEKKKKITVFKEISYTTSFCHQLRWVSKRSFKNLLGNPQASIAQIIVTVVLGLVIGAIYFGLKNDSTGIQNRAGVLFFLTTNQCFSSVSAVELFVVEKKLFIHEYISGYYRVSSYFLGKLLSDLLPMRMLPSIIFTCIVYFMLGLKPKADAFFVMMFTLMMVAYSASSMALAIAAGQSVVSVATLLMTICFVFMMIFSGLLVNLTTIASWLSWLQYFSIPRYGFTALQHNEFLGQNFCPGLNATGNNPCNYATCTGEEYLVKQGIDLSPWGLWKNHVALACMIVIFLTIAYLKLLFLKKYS

O=C1NS(=O)(=O)c2ccccc21
inactive: all assays above

CN(C)CCOC(c1ccccc1)c1ccccc1
active: [8] 81.6 µM
inactive: all other assays above

CN(Cc1cnc2nc(N)nc(N)c2n1)c1ccc(C(=O)N[C@@H](CCC(=O)O)C(=O)O)cc1
active: [5] 0.206 µM
not listed: [9]
inactive: all other assays above

CCCCC(CC)C(=O)O (stereo not given)
inactive: all assays above

O=C(CCCN1CCC(O)(c2ccc(Cl)cc2)CC1)c1ccc(F)cc1
active: [2] 85.6 µM | [4] 50 µM | [5] 80.1 µM | [6] 80.7 µM | [8] 32 µM | [9] 67 µM
inactive: [1] | [3] | [7] | [10]

CC(=O)Nc1ccc(O)cc1
inactive: all assays above

Cc1[nH]nc2c1N=C(c1ccccc1Cl)c1cc([N+](=O)[O-])ccc1N2
active: [1] 12.6 µM | [2] 0.742 µM | [3] 4.57 µM | [4] 3.26 µM | [5] 8.72 µM | [6] 31.9 µM | [9] 20.1 µM
inactive: [7] | [8] | [10]

CCCCc1oc2ccccc2c1C(=O)c1cc(I)c(OCCN(CC)CC)c(I)c1
inactive: [1] | [2] | [9] | [10]
active: [3] 59.6 µM | [4] 22.4 µM | [5] 52.1 µM | [6] 68.8 µM | [7] 61 µM | [8] 59.4 µM

OCC(CO)(CBr)CBr
inactive: all assays above

CCCCCCCCCCCCOS(=O)(=O)O
active: [2] 77.2 µM | [6] 86.2 µM
not listed: [5]
inactive: all other assays above

CCCCCCCCCCCCCCC
inactive: all assays above

CS(=O)(=O)c1ccc([C@@H](CC2CCCC2)C(=O)Nc2cnccn2)cc1Cl
active: [7] 12.8 µM
not listed: [2] | [5]
inactive: all other assays above

CCCCC=O
inactive: all assays above

O=C(c1ccccc1)c1ccccc1
inactive: all assays above

CCC(C)c1ccccc1O (stereo not given)
not listed: [8]
inactive: all other assays above

N=C(N)c1ccc(OCCCCCOc2ccc(C(=N)N)cc2)cc1
inactive: [1] | [10]
active: [2] 4.87 µM | [3] 7.1 µM | [4] 3.46 µM | [5] 4.37 µM | [6] 25.6 µM | [7] 2.79 µM | [8] 35.9 µM | [9] 29 µM
